According to the supplement of paper PMC6555819:

What was measured:
Test in all cases: PBM binding z-score (relative to random genomic background probes); higher = stronger binding; sequences stand for … in GC…GCGATTGACAGCGTAGAATGAAGG
[1] = test system: RARb homodimer (NR concentration 270 nM)
Method in brief: (§1)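 Binding buffer was PBS pH 7.4 with 2% milk, 0.02% Triton X-100, 1 mM DTT, 0.2 mg/mL BSA and 0.4 mg/ml salmon testes DNA. In it, ligand-free nuclear receptor dimers were incubated 1 h on custom Agilent 4×180K protein-binding microarrays carrying double-stranded probes. Antibodies against each partner (one per run) detected binding, and z-scores were calculated against random background probes after regression normalization of scanned fluorescence.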

[2] = test system: RARg:RXRa (NR concentration 270 nM, RXRa partner concentration 90 nM)
Method in brief: as §1

[3] = test system: RARg homodimer (NR concentration 270 nM)
Method in brief: as §1

[4] = test system: RXRa DBDmut IVT, anti-RXR (DBD mutation: RXRa K156A/R161A, NR concentration 90 nM)
Method in brief: as §1

[5] = test system: RXRa homodimer (NR concentration 180 nM)
Method in brief: as §1

[6] = test system: THRa:RXRa (NR concentration 90 nM, RXRa partner concentration 90 nM)
Method in brief: as §1

[7] = test system: THRa homodimer (NR concentration 90 nM)
Method in brief: as §1

[8] = test system: VDR homodimer (NR concentration 270 nM)
Method in brief: as §1

## CGTCAAGGTTCAACTAAGGTAACGTAAAGCACGC
[1]
  PBM binding z-score: 2.36
[2]
  PBM binding z-score: 3.57
[3]
  PBM binding z-score: 2.98
[4]
  PBM binding z-score: 4.42
[5]
  PBM binding z-score: 3.53
[6]
  PBM binding z-score: 5.38
[7]
  PBM binding z-score: 1.72
[8]
  PBM binding z-score: 3.36

## TCTTGTAGATCAACAGGAGGTTAAGAACGATCGA
[1]
  PBM binding z-score: 0.615
[2]
  PBM binding z-score: 0.992
[3]
  PBM binding z-score: 0.377
[4]
  PBM binding z-score: 0.686
[5]
  PBM binding z-score: 0.967
[6]
  PBM binding z-score: 0.923
[7]
  PBM binding z-score: -0.518
[8]
  PBM binding z-score: -0.0634

## ACTCGGAGGACTAAGGTCAGAGCTACGCCAGTGA
[1]
  PBM binding z-score: 3.15
[2]
  PBM binding z-score: 2.89
[3]
  PBM binding z-score: 2.54
[4]
  PBM binding z-score: 0.168
[5]
  PBM binding z-score: 2.34
[6]
  PBM binding z-score: 3.35
[7]
  PBM binding z-score: 2.6
[8]
  PBM binding z-score: 0.805

## TGATATAGGTAATACAGGTGAAAGTCGGCATCTA
[1]
  PBM binding z-score: 0.513
[2]
  PBM binding z-score: 0.793
[3]
  PBM binding z-score: 0.583
[4]
  PBM binding z-score: -0.27
[5]
  PBM binding z-score: 1.12
[6]
  PBM binding z-score: 0.952
[7]
  PBM binding z-score: 0.267
[8]
  PBM binding z-score: 0.316

## GCTTGTAGATCAAGGTTAAAAAAGACTAAGCTAA
[1]
  PBM binding z-score: 0.0487
[2]
  PBM binding z-score: 0.373
[3]
  PBM binding z-score: 0.226
[4]
  PBM binding z-score: 0.0617
[5]
  PBM binding z-score: 0.736
[6]
  PBM binding z-score: 1.14
[7]
  PBM binding z-score: -0.222
[8]
  PBM binding z-score: 0.0143

## GCGACTGGGGCAAAGCAGGTAACCATAAGGTTGG
[1]
  PBM binding z-score: 0.207
[2]
  PBM binding z-score: 0.0978
[3]
  PBM binding z-score: 0.448
[4]
  PBM binding z-score: -0.914
[5]
  PBM binding z-score: 0.117
[6]
  PBM binding z-score: 2.89
[7]
  PBM binding z-score: -0.129
[8]
  PBM binding z-score: -0.329

## CCTCCTGGGCCACGAAAGGTCATTGATTCAGTGA
[1]
  PBM binding z-score: 4.56
[2]
  PBM binding z-score: 4.7
[3]
  PBM binding z-score: 4.3
[4]
  PBM binding z-score: 0.0691
[5]
  PBM binding z-score: 4.89
[6]
  PBM binding z-score: 3.84
[7]
  PBM binding z-score: 0.846
[8]
  PBM binding z-score: 2.04
